The whole screen tested about 1,500 compounds, of which about 460 (31%) were called active.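 How the source made its calls: active means viability at or below 80% at any tested concentration, marking the compound as toxic; inactive means the rest.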 The list is a sample of the results. Entries with a potency or affinity are not part of this list.
experiment: THP-1 cell cytotoxicity, dose response, cytotoxicity control for Vif-APOBEC3G degradation inhibitor project, THP-1 cells (AID 1117359); settings: THP-1 viability, CellTiter-Glo luminescence, 72 h; series mostly up to 40 µM; viability: at the top concentration

Compound	viability	outcome
COc1ccc(CC(=O)Oc2ccc(F)c(F)c2)cc1S(=O)(=O)N1CCOCC1	95.9% (inactive)	–
O=C(NCc1ccc(F)cc1)C1CCC(CNc2c(N3CCCCC3)c(=O)c2=O)CC1 (stereo not given)	94.3% (inactive)	–
Cc1ccc(C)c(OCCC(=O)Nc2ccccc2C(=O)NC2CC2)c1	90% (inactive)	–
CCC(CC)NC(=O)Nc1ccc(F)cc1F	94.3% (inactive)	–
CS(=O)(=O)N(C(=O)NC(=O)NC1CCS(=O)(=O)C1)C1CCCCC1 (stereo not given)	83.4% (inactive)	–
O=C(CNS(=O)(=O)c1ccc2ccccc2c1)Nc1ccc(F)c(F)c1F	103% (inactive)	–
CC(C)(C)NC(=O)CSc1nnc(-c2ccccn2)n1Cc1ccccc1	98.6% (inactive)	–
COc1ccc(OC)c(NC(=O)COC(=O)c2ccc(OC)c(S(=O)(=O)N3CCOCC3)c2)c1	113% (inactive)	–
COc1ccc(NC(=O)c2ccc(S(=O)(=O)N3CCOCC3)o2)cc1	115% (inactive)	–
CC(=O)Nc1ccc2c(c1)Cc1cc(N3C(=O)C=CC3=O)ccc1-2	88.1% (inactive)	–
NC(=O)C1CCCN(CC(=O)Nc2ccccc2C(=O)NC2CC2)C1 (stereo not given)	108% (inactive)	–
COC(=O)Cc1cc(=O)n(-c2nc3ccccc3[nH]2)[nH]1	93.6% (inactive)	–
CC(=O)OCCCNc1cc(Sc2nc3ccccc3s2)c2nonc2c1[N+](=O)[O-]	102% (inactive)	–
CCCC(NCC(=O)Nc1ccccc1C(=O)NC1CC1)c1ccccc1 (stereo not given)	83.8% (inactive)	–
Cc1ccc(-n2nc(C)c3c(C)c(CCC(=O)O)c(C)nc32)cc1	95.3% (inactive)	–
CCN(CC)CCCNC(=O)CSc1nc(-c2cccs2)cc(C(F)(F)F)n1	93.7% (inactive)	–
COCCn1c(N)c(N(Cc2ccccc2)C(=O)C2CCCCC2)c(=O)[nH]c1=O	95.3% (inactive)	–
O=C(O)c1ccc(NS(=O)(=O)c2cccc(C(=O)Nc3ccc([N+](=O)[O-])cc3)c2)cc1	109% (inactive)	–
O=C(CSCc1ccc(Br)cc1)NC1CC1	89.4% (inactive)	–
CC(c1ccccc1)N(C)CC(=O)NC(=O)NCCC1=CCCCC1 (stereo not given)	82% (inactive)	–
COC(=O)c1ccc(NC(=O)COc2cccc(-n3cnnn3)c2)cc1	94.6% (inactive)	–
CCOC(=O)C/C(C)=N\Nc1ccc([N+](=O)[O-])cc1[N+](=O)[O-]	105% (inactive)	–

Compound	viability	outcome
CCOC(=O)c1csc(N)c1-c1ccc([N+](=O)[O-])cc1	84.2% (inactive)	–
CCOc1ccccc1NC(=O)CCS(=O)(=O)c1ccc(Br)cc1	91.6% (inactive)	–
CC(=O)N1CCN(c2nc(-c3ccco3)c3c(c2C#N)CC(C)(C)SC3)CC1	91.1% (inactive)	–
CC1CCCN(Cc2c(O)ccc3c2O/C(=C\c2ccco2)C3=O)C1 (stereo not given)	88.4% (inactive)	–
COc1cccc(-c2nc(-c3cccs3)no2)c1	84% (inactive)	–
COc1ccc(C(C)=O)cc1CN1C(=O)NC2(CCCC2)C1=O	113% (inactive)	–
O=C(O)C1Nc2c(Cl)cc(Cl)cc2C2C=CCC12 (stereo not given)	98.9% (inactive)	–
COc1ccc(C(=O)N/N=C/c2cccnc2)cc1	91.2% (inactive)	–
Cc1ncc(CO)c(/C=N/NC(=O)c2cc(O)c(O)c(O)c2)c1O	91.7% (inactive)	–
CCOC(=O)c1nn(-c2ccc(Cl)cc2Cl)c(=N)c(C#N)c1C	91.6% (inactive)	–
CSc1ncccc1C(=O)NCc1nnc2ccccn12	85.7% (inactive)	–
COC(=O)C1=C(C)NC(=O)NC1c1ccc2c(c1)OCO2 (stereo not given)	86.2% (inactive)	–
Cc1cc(C)n2nc(SC(C)C(=O)N3CCCC3)nc2n1 (stereo not given)	89.7% (inactive)	–
O=C(COC(=O)c1ccccc1Br)Nc1nnc(-c2ccccc2)o1	101% (inactive)	–
O=C(Nc1ccc(F)cc1F)c1noc2c1CCC2	95.5% (inactive)	–
CCOc1cccc(=O)c2c(C)n(C)c(C)c12	86.7% (inactive)	–
CCOC(=O)Cn1nc(-c2ccccc2)c2cnc3ccc(C)cc3c21	104% (inactive)	–
COc1ccc(/C=C/C(=O)NC(=S)Nc2ccccn2)cc1	99.5% (inactive)	–
C[C@@H]1CCCCO[C@H](CN(C)C(=O)c2ccccc2)[C@@H](C)CN([C@H](C)CO)C(=O)c2cc(NC(=O)NC3CCCCC3)ccc2O1	81.3% (inactive)	–
COc1cccc(/C=N/n2c(-c3cc(C)[nH]n3)n[nH]c2=S)c1	95% (inactive)	–
CS(=O)(=O)N1CCCCC1CCN1CCCCC1 (stereo not given)	96.8% (inactive)	–
CCOC(=O)c1cccc2c(=O)c(C(=O)c3ccc(Cl)cc3)c(C(=O)OC)[nH]c12	97.6% (inactive)	–

Compound	viability	outcome
CCOC(=O)COn1c(=O)c(-c2ccc(Cl)cc2)[n+]([O-])c2ccccc21	112% (inactive)	–
CNC(=O)C(=O)N/N=C/c1cccnc1	81.3% (inactive)	–
COc1cccc(CN2CCSCC2)c1	91.3% (inactive)	–
CCNC(=S)Nc1cccc(S(=O)(=O)NC2=NCCC2)c1	101% (inactive)	–
CC(=O)NCCn1c(SCC(=O)Nc2ccc(C)cc2)nc2ccccc2c1=O	89.7% (inactive)	–
CC(=O)N1CCN(c2ccc(NCc3ccc(F)cc3)cc2)CC1	95.9% (inactive)	–
CCC(NC(=O)Nc1ccc(O)cc1)(C(F)(F)F)C(F)(F)F	96% (inactive)	–
O=C1/C(=C/c2ccco2)SC(=S)N1c1cccnc1	100% (inactive)	–
O=S(=O)(O)c1cc(O)c2c(O)c(N=Nc3cc(Cl)ccc3O)c(S(=O)(=O)O)cc2c1	87.5% (inactive)	–
Cc1ccccc1OCCC(=O)Nc1ccccc1C(=O)NC1CC1	84.7% (inactive)	–
CC(=O)Nc1ccc(OCC(=O)N2CCc3ccccc3C2)cc1	112% (inactive)	–
O=C(Nc1nnc(SCc2c(Cl)cccc2Cl)s1)c1cccc([N+](=O)[O-])c1	97.1% (inactive)	–
O=C(OCC(=O)N1CCN(C(=O)c2ccco2)CC1)c1cc(-c2ccco2)nc2ccccc12	86.7% (inactive)	–
Cc1ccc(N2CC(NC(=O)N3CCN(C(=O)c4ccco4)CC3)CC2=O)cc1 (stereo not given)	85.7% (inactive)	–
COc1cccc(CN2CCNC(=O)C2CC(=O)NCCn2nc(C)cc2C)c1OC (stereo not given)	93.5% (inactive)	–
Cc1ccccc1C(=O)NCC(=O)OC(C)C(=O)NC(C)CCc1ccccc1 (stereo not given)	106% (inactive)	–
O=C(Nc1nc(-c2ccco2)c(-c2ccco2)s1)C1CCC1	99.6% (inactive)	–
c1ccc(CSc2nnc(-c3ccco3)c(-c3ccco3)n2)cc1	83.8% (inactive)	–
CC(C)C[C@H](NC(=O)c1nc[nH]c1C(=O)N1CCN(c2ccccc2)CC1)C(=O)OC(C)(C)C	85.4% (inactive)	–
O=C(c1ccc2c(c1)[nH]c(=S)n1c3ccccc3nc21)N1CCN(c2cccc(Cl)c2)CC1	83.2% (inactive)	–
Cc1cccc(N2CCN(CC(O)COc3ccc(Cl)cc3)CC2)c1 (stereo not given)	96.6% (inactive)	–
COc1ccccc1N1CCN(C(=O)C(F)F)CC1	90% (inactive)	–

Compound	viability	outcome
COc1cccc(=O)c2c(C)n(-c3ccc(C(=O)O)cc3)c(C)c12	105% (inactive)	–
COc1cc(C(=O)Nc2ccc(N3CCCS3(=O)=O)cc2)c([N+](=O)[O-])cc1OC	95.8% (inactive)	–
CC(C)Cc1cc(C(=O)Nc2cccc(O)c2)no1	85.4% (inactive)	–
COc1ccc(S(=O)(=O)N2CCOC2CNC(=O)C(=O)NCc2ccccn2)cc1 (stereo not given)	80.3% (inactive)	–
Cc1csc(=O)n1CC(=O)OCC(=O)c1ccc(Br)cc1	110% (inactive)	–
O=C(O)/C=C/C(=O)NNc1ncnc2ccccc12	93.2% (inactive)	–
C=CCn1c(SCC(=O)c2c(N)n(C)c(=O)n(C)c2=O)nnc1-c1ccccc1F	80.2% (inactive)	–
COc1ccc(CNc2nc3ccccc3n2C)c(O)c1	81.6% (inactive)	–
COc1ccc2c(=O)c3c(=O)n(-c4ccc(C)cc4)c(-c4ccccc4)nc3oc2c1	105% (inactive)	–
O=[N+]([O-])c1ccc(N/N=C/c2ccc(O)c(O)c2O)c(S(=O)(=O)N2CCOCC2)c1	88.3% (inactive)	–
Cc1nnc(SCC(=O)N2CCN(c3ccccc3)CC2)n1C1CC1	111% (inactive)	–
CCOC(CCNC(=O)c1cn(C)c(=O)c2c1c1ccccc1n2C)OCC	87.9% (inactive)	–
Oc1ccc(/C=C/c2cnccn2)cc1	103% (inactive)	–
O=CN/C=C/c1cc(O)ccc1O	93.7% (inactive)	–
CC1CN(C(=O)COC(=O)Cc2ccc(Cl)cc2)CC(C)O1 (stereo not given)	95.3% (inactive)	–
CCN(CC(=O)Nc1c(F)cccc1F)C(=O)CSC(=S)N1CCCC1	106% (inactive)	–
O=c1[nH]c2ccccc2c(O)c1-[n+]1ccccc1	105% (inactive)	–
CCc1ccc2c(CN3CCC(C(=O)OC)CC3)cc(=O)oc2c1	101% (inactive)	–
Cc1ccc(CNC(=O)COc2ccc3c(c2)CCC3)cc1	106% (inactive)	–
CCn1c(SCC(=O)OC)nc2sc3c(c2c1=O)CCC3	91.2% (inactive)	–
Cc1cc(SCC(=O)NCCCN2CCCC2=O)nc2ccccc12	108% (inactive)	–
Cc1cc2c(c(=O)o1)C(c1ccc([N+](=O)[O-])o1)C(C#N)=C(N)O2 (stereo not given)	106% (inactive)	–

Compound	viability	outcome
CC1CN(S(=O)(=O)c2cc(C(=O)NCc3ccncc3)ccc2Cl)CC(C)O1 (stereo not given)	103% (inactive)	–
CN(C)c1ccc(NC(=O)Nc2cccc(Cl)c2)cc1	84.4% (inactive)	–
CCN(CC(=O)Nc1ccc(NC(C)=O)cc1)C(=O)C1CCCC1	121% (inactive)	–
COC(=O)C1CCN(c2ccc([N+](=O)[O-])cc2)CC1	85.4% (inactive)	–
C=CCc1c(C)nc2c(C(=O)O)cnn2c1C	105% (inactive)	–
CC1(C)CCC(=O)c2ccccc21	87.5% (inactive)	–
O=S(=O)(O)c1cc(O)c2cc(Nc3ccccc3)ccc2c1	86% (inactive)	–
Cn1cc(/C=C/C(=O)N2CCCC(C(=O)c3cccc(C(F)(F)F)c3)C2)cn1 (stereo not given)	95.5% (inactive)	–
CC1(C)C2CCC1(C)C(OC(=O)C[n+]1ccccc1)C2 (stereo not given)	101% (inactive)	–
O=C1C(Cl)=C(N2CCCCC2)C(=O)C(Cl)=C1c1cnc(N2CCCCC2)s1	–	inactive
CN1CCN(C2=C(Cl)C(=O)C(c3cnc(N4CCCCC4)s3)=C(Cl)C2=O)CC1	100% (inactive)	–
CN1CCN(S(=O)(=O)Cc2ccc(Cl)cc2)CC1	90.8% (inactive)	–
CN(C)c1ncc(C2=C(Cl)C(=O)C(N3CCCC3)=C(Cl)C2=O)s1	89.6% (inactive)	–
CCn1c(CNC(=O)Cc2ccc(OC)cc2)nnc1SCC(=O)Nc1ccc(C(=O)O)cc1	90% (inactive)	–
Cc1cc(O)c(Oc2cc(C)cc(O)c2O)c(O)c1	99.7% (inactive)	–
Cc1nc(NCc2ccccc2)c2cc[nH]c2n1	88.9% (inactive)	–
COc1ccc2c(c1)n([O-])c1c([n+]2=O)CCC1	98.7% (inactive)	–
CC(C)C(NC(N)=O)C(=O)NC1CCCCC1 (stereo not given)	86.8% (inactive)	–
CN(CC(=O)Nc1cccc(F)c1)C(=O)c1cc(-c2ccco2)nc2ccccc12	96.6% (inactive)	–
CCc1ccccc1NNC(=O)CCc1ccccc1	90% (inactive)	–
Cn1cnnc1SCC(=O)Nc1ncc([N+](=O)[O-])s1	96.2% (inactive)	–
C=C(C)C(=O)Nc1cccc(C2=NOC3(C2)C[C@@H](C(N)=O)N(C(=O)CCCCC)C3)c1 (stereo not given in full)	99.8% (inactive)	–
